Source: PubChem BioAssay (NCATS)
Records with an inconclusive call do not appear. Calls of active or inactive are those of the source. Unless noted, calls come from the whole dose curve; as a rule, active = well fitted curve in the direction sought with a large enough effect; inconclusive = small, poorly fitted or top-dose-only effect, or another doubt; inactive = no such curve, though single readings can be large; an effect the other way counts as inactive or inconclusive.

Legend:
[1] = molecular target: Tyrosine-protein phosphatase non-receptor type substrate 1 (Homo sapiens) + Leukocyte surface antigen CD47 (Homo sapiens) (UniProt P78324+Q08722); assay: CD47-SIRPalpha protein protein interaction - Alpha assay qHTS validation (AID 1347059);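 note: bead proximity luminescence from CD47 binding SIRPalpha after compound preincubation with SIRPalpha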; note: potency is the fitted concentration of half-maximal effect
Chain of Tyrosine-protein phosphatase non-receptor type substrate 1 (Homo sapiens) + Leukocyte surface antigen CD47 (Homo sapiens) (P78324 whole entry, looked up, the tested form may be a part): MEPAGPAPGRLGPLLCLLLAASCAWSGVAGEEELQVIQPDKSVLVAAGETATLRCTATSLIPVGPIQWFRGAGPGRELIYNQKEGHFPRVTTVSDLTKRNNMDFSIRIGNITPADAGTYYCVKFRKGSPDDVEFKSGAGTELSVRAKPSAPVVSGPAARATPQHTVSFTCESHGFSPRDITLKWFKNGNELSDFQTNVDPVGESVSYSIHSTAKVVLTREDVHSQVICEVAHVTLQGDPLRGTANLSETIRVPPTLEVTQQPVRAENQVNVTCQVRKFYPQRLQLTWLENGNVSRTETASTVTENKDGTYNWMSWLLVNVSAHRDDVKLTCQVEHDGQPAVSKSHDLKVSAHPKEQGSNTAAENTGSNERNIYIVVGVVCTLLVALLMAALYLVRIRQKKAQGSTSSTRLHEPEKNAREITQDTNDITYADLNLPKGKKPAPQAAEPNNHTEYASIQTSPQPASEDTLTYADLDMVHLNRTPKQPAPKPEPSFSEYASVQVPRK
Chain of Tyrosine-protein phosphatase non-receptor type substrate 1 (Homo sapiens) + Leukocyte surface antigen CD47 (Homo sapiens) (Q08722 whole entry, looked up, the tested form may be a part): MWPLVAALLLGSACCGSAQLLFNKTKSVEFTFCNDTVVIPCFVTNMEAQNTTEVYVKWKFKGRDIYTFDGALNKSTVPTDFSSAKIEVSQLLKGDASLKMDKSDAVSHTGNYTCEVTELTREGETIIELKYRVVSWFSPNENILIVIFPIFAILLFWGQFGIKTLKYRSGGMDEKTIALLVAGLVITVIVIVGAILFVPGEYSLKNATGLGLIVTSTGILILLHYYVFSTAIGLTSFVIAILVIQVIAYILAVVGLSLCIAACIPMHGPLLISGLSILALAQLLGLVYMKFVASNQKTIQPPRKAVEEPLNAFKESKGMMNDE
Summary of the method: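 AlphaScreen signal between CD47-His (12.5 nM) and biotin-SIRPalpha (25 nM) soluble extracellular domains, bead-captured via Ni-NTA and streptavidin. Compounds, in 7-point titrations, met SIRPalpha 30 min before CD47; PBS pH 7.4 with 0.05% IGEPAL.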

[2] = molecular target: Parathyroid hormone/parathyroid hormone-related peptide receptor (Homo sapiens) (UniProt Q03431); assay: qHTS for PTHR1 Agonists: Optimization Screen against the NCGC LOPAC library (AID 1347079);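 note: GloSensor cAMP luminescence in HEK-293 GP2 cells expressing human PTHR1 with IBMX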
Chain of Parathyroid hormone/parathyroid hormone-related peptide receptor (Homo sapiens) (Q03431 whole entry, looked up): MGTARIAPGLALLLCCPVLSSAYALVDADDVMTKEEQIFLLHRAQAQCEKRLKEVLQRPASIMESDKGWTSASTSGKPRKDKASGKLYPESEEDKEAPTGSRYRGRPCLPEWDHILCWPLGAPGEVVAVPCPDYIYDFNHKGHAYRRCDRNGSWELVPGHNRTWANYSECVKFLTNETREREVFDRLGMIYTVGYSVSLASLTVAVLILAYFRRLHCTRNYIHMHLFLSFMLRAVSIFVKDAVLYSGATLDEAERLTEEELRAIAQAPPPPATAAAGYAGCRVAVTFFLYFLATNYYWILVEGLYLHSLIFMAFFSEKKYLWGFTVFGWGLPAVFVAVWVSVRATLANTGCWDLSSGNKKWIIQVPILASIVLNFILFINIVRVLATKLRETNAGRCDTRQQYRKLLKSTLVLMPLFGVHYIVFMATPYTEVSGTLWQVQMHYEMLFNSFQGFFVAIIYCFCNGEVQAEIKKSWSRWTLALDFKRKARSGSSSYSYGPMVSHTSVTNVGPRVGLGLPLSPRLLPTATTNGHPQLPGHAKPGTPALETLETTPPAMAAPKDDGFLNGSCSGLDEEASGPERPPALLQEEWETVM
Summary of the method: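 Signal increase flags agonism. GP2 cells, derived from HEK-293, express human PTHR1 and a GloSensor cAMP construct.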

[3] = qHTS for Inhibitors of the Functional Ribonucleoprotein Complex (vRNP) of Lassa (LASV) Arenavirus: LASV Primary Screen - GLuc reporter signal (AID 1347082; calls by dose curve; tested in HEK293 reporter line; note: nearly all actives have a fitted effect of over 60% in size; note: potency is the fitted concentration of half-maximal effect)
[4] = qHTS for Inhibitors of the Functional Ribonucleoprotein Complex (vRNP) of Lassa (LASV) Arenavirus: Viability assay - alamar blue signal for LASV Primary Screen (AID 1347083; calls by dose curve; tested in HEK293 reporter line; note: nearly all actives have a fitted effect of over 80% in size; note: potency is the fitted concentration of half-maximal effect)
[5] = qHTS for Inhibitors of the Functional Ribonucleoprotein Complex (vRNP) of Lymphocytic Choriomeningitis Arenaviruses (LCMV): Viability assay - alamar blue signal for LCMV Primary Screen (AID 1347085; calls by dose curve; tested in HEK293 reporter line; note: series mostly up to about 57 µM; nearly all actives have a fitted effect of over 80% in size)
[6] = molecular target: Nucleoprotein (Lymphocytic choriomeningitis virus (strain Armstrong)) (UniProt P09992); assay: qHTS for Inhibitors of the Functional Ribonucleoprotein Complex (vRNP) of Lymphocytic Choriomeningitis Arenaviruses (LCMV): LCMV Primary Screen - GLuc reporter signal (AID 1347086; calls by dose curve; note: series mostly up to about 57 µM; nearly all actives have a fitted effect of over 70% in size)
Chain of Nucleoprotein (Lymphocytic choriomeningitis virus (strain Armstrong)) (P09992 whole entry, looked up): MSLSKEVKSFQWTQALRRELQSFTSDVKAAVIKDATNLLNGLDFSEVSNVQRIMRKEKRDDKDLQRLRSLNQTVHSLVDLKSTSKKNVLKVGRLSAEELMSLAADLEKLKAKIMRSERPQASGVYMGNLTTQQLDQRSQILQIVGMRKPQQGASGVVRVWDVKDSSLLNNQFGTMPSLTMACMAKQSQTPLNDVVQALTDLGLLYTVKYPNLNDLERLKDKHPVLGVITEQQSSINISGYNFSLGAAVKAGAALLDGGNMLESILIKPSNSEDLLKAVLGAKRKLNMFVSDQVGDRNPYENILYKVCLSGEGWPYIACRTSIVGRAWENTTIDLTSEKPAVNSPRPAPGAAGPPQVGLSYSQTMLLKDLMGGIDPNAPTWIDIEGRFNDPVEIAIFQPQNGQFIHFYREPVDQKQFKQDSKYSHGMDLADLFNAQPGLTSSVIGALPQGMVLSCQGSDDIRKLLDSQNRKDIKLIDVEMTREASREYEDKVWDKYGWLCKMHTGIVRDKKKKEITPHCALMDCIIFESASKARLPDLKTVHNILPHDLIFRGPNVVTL

Measured: Potency

CCCN(CCC)C1Cc2cc(OC)c(OC)cc2C1
inactive: all assays above

O=C1/C(=C/c2ccccc2)C[C@@]2(O)[C@H]3Cc4ccc(O)c5c4[C@@]2(CCN3CC2CC2)[C@H]1O5
inactive: [1]

CC(C)(C)c1o[nH]c(=O)c1CC(N)C(=O)O (centres undefined)
inactive: [1] | [2] | [3] | [4]

C=CCN1C[C@@H](C)N([C@H](c2ccc(C(=O)N(CC)CC)cc2)c2cccc(OC)c2)C[C@@H]1C
inactive: [1] | [2]

C[N+](C)(C)CCOC(=O)CBr
inactive: all assays above

CCn1cnc2c(Nc3cccc(Cl)c3)nc(N[C@@H]3CCCC[C@@H]3N)nc21
inactive: [1] | [2]

CC(N)Cc1c[nH]c2ccc(O)cc12 (centres undefined)
inactive: all assays above

CCCN1CCc2cc(O)cc3c2[C@H]1Cc1ccc(O)c(O)c1-3
inactive: all assays above

C[C@H](Cc1ccc2c(c1)OC(C(=O)O)(C(=O)O)O2)NC[C@H](O)c1cccc(Cl)c1
inactive: all assays above

O=C(NC1CN2CCC1CC2)c1cc2ccoc2cn1 (centres undefined)
inactive: [1]

CCCN(CCC)[C@H]1CCc2c(F)ccc(O)c2C1
inactive: all assays above

CN1CCc2cc(O)cc3c2[C@H]1Cc1ccc(O)c(O)c1-3
inactive: all assays above

C[C@H]1C2Cc3ccc(O)cc3[C@@]1(C)CCN2CC1CC1
inactive: [1]

CC1(C(=O)O)C2CCC(O2)C1(C)C(=O)O (centres undefined)
inactive: [1] | [2]

O=C1CC[C@@]2(O)C3Cc4ccc(O)c5c4C2(CCN3CC2CC2)[C@H]1O5 (some centres undefined)
inactive: all assays above

CO[C@H]1CC=C2CCN3CCC4=C(CC(=O)OC4)[C@]23C1
inactive: all assays above

O=[N+]([O-])c1ccc2nc(N3CCNCC3)ccc2c1
inactive: all assays above

Nc1cc2c(ncn2CCOCP(=O)(O)O)c(=O)[nH]1
inactive: [1]

CCN1C[C@@]2(COC)C3[C@@H](OC)C4[C@@H]1C3([C@@H]1C[C@]3(O)[C@H](OC(=O)c5ccccc5)[C@@H]1[C@]4(OC(C)=O)[C@@H](O)[C@@H]3OC)[C@H](OC)C[C@H]2O
inactive: all assays above

NNC(N)=O
inactive: all assays above

CC(=O)NBr
inactive: all assays above

CC(N)c1cccc(Cl)c1Cl (centres undefined)
inactive: all assays above

CN1CC[C@@]2(C)c3cc(O)ccc3N(C)C12 (some centres undefined)
inactive: all assays above

NC(Cc1cc(O)c(O)cc1O)C(=O)O (centres undefined)
active: [1] 0.927 µM
inactive: all other assays above

NNC(=O)c1ccc(O)cc1
inactive: all assays above

Ic1ccccc1CNC1C2CCN(CC2)C1C(c1ccccc1)c1ccccc1 (centres undefined)
inactive: [1] | [2]

CC(C)(C)OC(=O)NC1[C@H]2CNC[C@@H]12 (some centres undefined)
inactive: [1]

CCOC(=O)c1ncn2c1[C@@H]1CCCN1C(=O)c1cc(OC)ccc1-2
inactive: all assays above

O=c1ccc2[nH]cc(C3=CCNCC3)c2[nH]1
inactive: [1]

OCc1cnc[nH]1
inactive: all assays above

CN1CCC(c2c[nH]c3ccc(O)cc23)CC1
inactive: all assays above

CN(C(=O)Cc1ccc(Cl)c(Cl)c1)C(CN1CCCC1)c1cccc(OCC(=O)O)c1 (centres undefined)
inactive: all assays above

OC1CCCCC1N1CCC(c2ccccc2)CC1 (centres undefined)
inactive: all assays above

CC(C)(C)c1cc(C=C(C#N)C#N)cc(C(C)(C)C)c1O
inactive: [1] | [2]

C[C@]12Cc3cn4c(nc3C=C1CCC1C2CC[C@@]2(C)[C@H]1CC[C@@]2(O)C#N)nc1ccccc14 (some centres undefined)
inactive: [1] | [2]

NCCCP(=O)(O)O
inactive: all assays above

CN1C2CCC1CC(OC(c1ccccc1)c1ccccc1N)C2 (centres undefined)
inactive: all assays above

CCCN1CCC[C@@H](c2cccc(O)c2)C1
inactive: all assays above

NCC(O)c1cc(O)c(O)cc1F (centres undefined)
inactive: all assays above

C[N+]1(C)CCc2cc3c(cc2[C@H]1[C@@H]1OC(=O)c2c1ccc1c2OCO1)OCO3
inactive: all assays above

COc1ccc(CNC(=O)/C=C/c2ccc3[nH]cc(CCN(C)C)c3c2)cc1
inactive: all assays above

C[N+](C)(C)CC#CCN1CCCC1=O
inactive: all assays above

CCCN1CC[C@@H]2c3cc(O)ccc3CC[C@@H]21
inactive: all assays above

CCCN(CCC)C1CCc2cccc(O)c2C1 (centres undefined)
inactive: all assays above

Cc1cc([C@@H]2CCCN2C)on1
inactive: all assays above

CN1CC[C@@]2(C)c3cc(OC(=O)Nc4ccccc4)ccc3N(C)[C@@H]12
inactive: all assays above

CC(=O)OCC1=C(C(=O)O)N2C(=O)[C@@H](NC(=O)CCC[C@@H](N)C(=O)O)[C@H]2SC1
active: [1] 0.414 µM
inactive: all other assays above

CCCN(CCC)CCc1ccc(O)c(O)c1
inactive: all assays above

CCCCCCCCCCCCCC(=O)O[C@@H]1[C@@H](C)[C@@]2(O)[C@@H](C=C(CO)C[C@@]3(O)C(=O)C(C)=C[C@@H]23)C2C(C)(C)[C@@]21OC(C)=O (some centres undefined)
inactive: all assays above

COc1ccc(OC)c(C(O)C(C)N)c1 (centres undefined)
inactive: all assays above

CCCC[N+]1(C)C2CC(OC(=O)[C@H](CO)c3ccccc3)CC1C1OC12 (some centres undefined)
inactive: all assays above

CNc1ccc2oc(C[C@H]3O[C@@]4(CC[C@H]3C)O[C@H]([C@H](C)C(=O)c3ccc[nH]3)[C@H](C)C[C@H]4C)nc2c1C(=O)O
active: [3] 7.08 µM | [4] 11.2 µM
inactive: all other assays above

N[C@@H](Cn1oc(=O)[nH]c1=O)C(=O)O
inactive: all assays above

COC(=O)N1CCN(C(=O)Cc2ccc(Cl)c(Cl)c2)C(CN2CCCC2)C1 (centres undefined)
inactive: all assays above

C[N+]1(C)C2CCC1CC(OC(=O)c1c[nH]c3ccccc13)C2 (centres undefined)
inactive: all assays above

Clc1ccc(N2CC3CCC(C2)N3)nn1
inactive: all assays above

CCNC(=O)[C@H]1O[C@@H](n2cnc3c(N)ncnc32)[C@H](O)[C@@H]1O
inactive: all assays above

COc1ccc2[nH]cc(CCN)c2c1
inactive: all assays above

CCS(=O)(=O)Nc1cccc(C(=C2CCCCC2)c2cnc[nH]2)c1
inactive: all assays above

NC(CCCCCP(=O)(O)O)C(=O)O (centres undefined)
inactive: all assays above
